Measured values: PubChem BioAssay AID1159580 (chemical genetic matrix, 2015)
Out of some 5,500 compounds screened, about 2,000 (36%) were called active. Roughly 18% stayed inconclusive and do not appear here. Rule as the data show it: active = normalized growth mostly below about 0.91 (no sharp cut-off); inconclusive = no clear call, values can overlap the other calls; inactive = mostly above about 0.92. The list shows a part of the results.

Test: chemical genetic growth profiling, strain panel (AID 1159580);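 also: tested at 20 µM; growth read once vehicle control cultures reached saturation at 30 °C; 1 = growth at the plate median or of vehicle wells; lower values mean less growth of the strain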
Details: growth OD

Measured: normalized growth

COc1cc(C(=O)O)c(O)c2c1OCO2
inactive: S. cerevisiae deletion strains, locus YAL013W, strain DEP1, hits give low values 1.01 | S. cerevisiae deletion strains, locus YBR021W, strain FUR4, hits give low values 0.999 | S. cerevisiae deletion strains, locus YBR229C, strain ROT2, hits give low values 0.999 | S. cerevisiae deletion strains, locus YCL029C, strain bik1, hits give low values 0.995 | S. cerevisiae deletion strains, locus YDL035C, strain GPR1, hits give low values 1.02 | S. cerevisiae deletion strains, locus YDL074C, strain BRE1, hits give low values 1.05 | S. cerevisiae deletion strains, locus YDL101C, strain DUN1, hits give low values 1.01 | S. cerevisiae deletion strains, locus YDL134C, strain PPH21, hits give low values 1.01 | S. cerevisiae deletion strains, locus YDL185W, strain tfp1, hits give low values 1 | S. cerevisiae deletion strains, locus YDL192W, strain arf1, hits give low values 1 | S. cerevisiae deletion strains, locus YDR101C, strain arx1, hits give low values 0.989 | S. cerevisiae deletion strains, locus YDR150W, strain NUM1, hits give low values 1.01 | S. cerevisiae deletion strains, locus YDR162C, strain NBP2, hits give low values 1.02 | S. cerevisiae deletion strains, locus YDR318W, strain mcm21, hits give low values 1 | S. cerevisiae deletion strains, locus YDR388W, hits give low values 1 | S. cerevisiae deletion strains, locus YDR502C, strain sam2, hits give low values 0.999 | S. cerevisiae deletion strains, locus YEL061C, strain CIN8, hits give low values 1 | S. cerevisiae deletion strains, locus YER110C, hits give low values 1 | S. cerevisiae deletion strains, locus YER155C, strain BEM2, hits give low values 1 | S. cerevisiae deletion strains, locus YER167W, strain BCK2, hits give low values 1.01 | S. cerevisiae deletion strains, locus YGL078C, strain dbp3, hits give low values 1.01 | S. cerevisiae deletion strains, locus YGL086W, strain mad1, hits give low values 1 | S. cerevisiae deletion strains, locus YGL248W, strain PDE1, hits give low values 1.01 | S. cerevisiae deletion strains, locus YGR078C, strain PAC10, hits give low values 1.03 | S. cerevisiae deletion strains, locus YGR135W, strain pre9, hits give low values 0.996 | S. cerevisiae deletion strains, locus YGR229C, strain SMI1, hits give low values 1.02 | S. cerevisiae deletion strains, locus YGR252W, strain gcn5, hits give low values 1.02 | S. cerevisiae deletion strains, locus YHR030C, strain SLT2, hits give low values 1.01 | S. cerevisiae deletion strains, locus YHR079C, strain IRE1 (second series), hits give low values 1 | S. cerevisiae deletion strains, locus YHR094C, strain hxt1, hits give low values 1 | S. cerevisiae deletion strains, locus YHR129C, strain ARP1, hits give low values 1.01 | S. cerevisiae deletion strains, locus YHR200W, strain rpn10, hits give low values 1.01 | S. cerevisiae deletion strains, locus YIL066C, strain RNR3, hits give low values 1.02 | S. cerevisiae deletion strains, locus YIL073C, strain SPO22, hits give low values 1.02 | S. cerevisiae deletion strains, locus YIL125W, strain kgd1, hits give low values 1 | S. cerevisiae deletion strains, locus YIR030C, strain dcg1, hits give low values 1 | S. cerevisiae deletion strains, locus YJL095W, strain BCK1, hits give low values 1.01 | S. cerevisiae deletion strains, locus YJL134W, strain LCB3, hits give low values 1 | S. cerevisiae deletion strains, locus YJL168C, strain set2, hits give low values 1 | S. cerevisiae deletion strains, locus YJL187C, strain SWE1 (second series), hits give low values 1.01 | S. cerevisiae deletion strains, locus YJR043C, strain POL32, hits give low values 1.02 | S. cerevisiae deletion strains, locus YJR075W, strain HOC1, hits give low values 1 | S. cerevisiae deletion strains, locus YKL009W, strain mrt4, hits give low values 1.01 | S. cerevisiae deletion strains, locus YKL068W, hits give low values 1.01 | S. cerevisiae deletion strains, locus YKL085W, strain MDH1 (second series), hits give low values 1 | S. cerevisiae deletion strains, locus YKL085W, strain MDH1, hits give low values 1 | S. cerevisiae deletion strains, locus YKL190W, strain CNB1, hits give low values 1.01 | S. cerevisiae deletion strains, locus YKR001C, strain vps1, hits give low values 1.01 | S. cerevisiae deletion strains, locus YLR039C, strain RIC1, hits give low values 1.04 | S. cerevisiae deletion strains, locus YLR058C, strain SHM2, hits give low values 1.01 | S. cerevisiae deletion strains, locus YLR102C, strain apc9, hits give low values 1 | S. cerevisiae deletion strains, locus YLR262C, strain YPT6, hits give low values 1.03 | S. cerevisiae deletion strains, locus YLR268W, strain sec22, hits give low values 1 | S. cerevisiae deletion strains, locus YLR330W, strain CHS5, hits give low values 1.01 | S. cerevisiae deletion strains, locus YLR342W, strain FKS1 (second series), hits give low values 1.01 | S. cerevisiae deletion strains, locus YLR371W, strain rom2, hits give low values 1.02 | S. cerevisiae deletion strains, locus YLR418C, strain cdc73, hits give low values 1 | S. cerevisiae deletion strains, locus YML016C, strain PPZ1, hits give low values 1.01 | S. cerevisiae deletion strains, locus YML032C, strain rad52, hits give low values 1.02 | S. cerevisiae deletion strains, locus YML124C, strain tub3, hits give low values 0.998 | S. cerevisiae deletion strains, locus YMR078C, strain ctf18, hits give low values 1 | S. cerevisiae deletion strains, locus YMR223W, strain ubp8, hits give low values 1.01 | S. cerevisiae deletion strains, locus YMR263W, strain SAP30, hits give low values 1.02 | S. cerevisiae deletion strains, locus YMR307W, strain GAS1, hits give low values 0.961 | S. cerevisiae deletion strains, locus YNL067W, strain RPL9B, hits give low values 1.01 | S. cerevisiae deletion strains, locus YNL128W, strain TEP1, hits give low values 1.02 | S. cerevisiae deletion strains, locus YNL153C, strain GIM3, hits give low values 1.02 | S. cerevisiae deletion strains, locus YNL233W, strain BNI4, hits give low values 1.01 | S. cerevisiae deletion strains, locus YNL250W, strain rad50, hits give low values 1.01 | S. cerevisiae deletion strains, locus YNL271C, strain bni1, hits give low values 1.01 | S. cerevisiae deletion strains, locus YNL298W, strain CLA4, hits give low values 1.01 | S. cerevisiae deletion strains, locus YNL307C, strain MCK1, hits give low values 1.01 | S. cerevisiae deletion strains, locus YNL322C, strain KRE1, hits give low values 1.01 | S. cerevisiae deletion strains, locus YNR052C, strain pop2, hits give low values 1.01 | S. cerevisiae deletion strains, locus YOL006C, strain TOP1, hits give low values 0.995 | S. cerevisiae deletion strains, locus YOL012C, strain htz1 1.11 | S. cerevisiae deletion strains, locus YOL147C, strain pex11, hits give low values 0.998 | S. cerevisiae deletion strains, locus YOR061W, strain CKA2, hits give low values 1.01 | S. cerevisiae deletion strains, locus YOR069W, strain VPS5, hits give low values 1.01 | S. cerevisiae deletion strains, locus YOR136W, strain idh2, hits give low values 1 | S. cerevisiae deletion strains, locus YOR144C, strain elg1, hits give low values 0.997 | S. cerevisiae deletion strains, locus YOR184W, strain ser1, hits give low values 1.01 | S. cerevisiae deletion strains, locus YOR316C, strain cot1, hits give low values 1.01 | S. cerevisiae deletion strains, locus YPL055C, strain LGE1, hits give low values 1.04 | S. cerevisiae deletion strains, locus YPL241C, strain CIN2, hits give low values 1.01 | S. cerevisiae deletion strains, locus YPR119W, strain clb2, hits give low values 0.997 | S. cerevisiae deletion strains, locus YPR141C, strain kar3, hits give low values 1.01 | S. cerevisiae deletion strains, locus YPR163C, strain tif3, hits give low values 1 | S. cerevisiae deletion strains, locus YPR167C, strain met16, hits give low values 1.01 | S. cerevisiae deletion strains, strain wtn01, hits give low values 0.982 | S. cerevisiae strains, strain wild type, hits give low values 1.02
